AmpC inh no det: inhibitors of E. coli AmpC beta-lactamase without detergent; AID 585; hit rate 1.8% among 71,000; P00811; Potency, µM (doses to about 28.7 µM); AmpC nitrocefin hydrolysis, absorbance 480 nm, no detergent
Target sequence (P00811 whole entry, looked up): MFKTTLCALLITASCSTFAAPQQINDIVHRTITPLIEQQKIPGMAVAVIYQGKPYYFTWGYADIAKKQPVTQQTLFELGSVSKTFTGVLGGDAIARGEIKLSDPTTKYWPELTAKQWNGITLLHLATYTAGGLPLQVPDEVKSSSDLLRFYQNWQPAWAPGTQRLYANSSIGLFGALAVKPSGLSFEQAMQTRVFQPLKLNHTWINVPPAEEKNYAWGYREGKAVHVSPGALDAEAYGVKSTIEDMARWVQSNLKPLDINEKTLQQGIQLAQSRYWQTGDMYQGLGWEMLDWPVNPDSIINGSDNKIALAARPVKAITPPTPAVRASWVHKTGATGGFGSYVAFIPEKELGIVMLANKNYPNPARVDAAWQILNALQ
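Enzyme, pH 7.0 phosphate. Compound titrations were pre-incubated with AmpC for 15 min at room temperature before nitrocefin (stock 800 uM) addition; product formation was recorded at 480 nm every 20 s for 4 min.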
AmpC inh det: inhibitors of E. coli AmpC beta-lactamase with detergent. P00811. purified AmpC, nitrocefin hydrolysis with detergent. Potency, µM (series often up to 28.7 µM). hit rate 0.09% among 71,000. AID 584; active means well fitted curve in the direction sought with a large enough effect; inconclusive means small, poorly fitted or top-dose-only effect
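E. coli AmpC (5.3 nM) in 20 mM phosphate pH 7.0 with 0.01% Triton X-100, preincubated 15 min RT with compound; nitrocefin (2 uL of 800 uM stock) hydrolysis followed by 480 nm absorbance every 20 s over 4 min.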
SmPrx2 inh: blocks S. mansoni peroxiredoxin 2 enzymatic activity; S. mansoni Prx2 activity coupled to TGR/GSH (TGR is thioredoxin glutathione reductase), NADPH fluorescence loss, qHTS; Potency, µM; hit rate 0.07% among 65,000; AID 448
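Prx2 inhibition was measured as reduced NADPH consumption when electrons flowed from NADPH through TGR and glutathione to Prx2 and H2O2. Plates were read kinetically over 8 min; enzyme reagents were held at 4 deg C during dispensing.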
LT uptake inh: anthrax lethal toxin internalization inhibition | hit rate 0.67% among 70,000 | Potency, µM (highest dose often 40 µM), hits mostly inhibitors | AID 912 | Cells, anthrax lethal toxin internalization, FRET ratio (460/530); further: nearly all actives have a fitted effect of over 50% in size
Numbers stand for hits; – = inactive; ? = inconclusive; · = not tested or not shown; [ ] = another dose, or the depositor's remark. Rows were chosen to be rich in hits. Some 2.6% of all compounds tested hit in one or more screens of this group. Unless noted, the call rests on the fitted dose curve.

SMILES	AmpC inh no det	AmpC inh det	SmPrx2 inh	LT uptake inh
Cc1nc(NCc2ccccc2)c2nc(-c3ccccc3)n(C3CCN(Cc4ccccc4)C3)c2n1 (configuration not stated)	–	–	·	?
O=c1[nH][nH]c(=S)c(=O)[nH]1	–[5.75 µM]	–[5.75 µM]	–	–[8 µM]
CCOc1ccc(S(=O)(=O)n2c(C)nc3ccccc32)cc1	4µM[single pt active]	–	–	–
CCN1C[C@@]2(COC(=O)c3ccccc3N3C(=O)C[C@H](C)C3=O)CC[C@H](OC)[C@@]34[C@@H]5CC6[C@@H](OC)C[C@@](O)([C@H]5[C@H]6OC)C(O)([C@@H]13)[C@@H](OC)[C@H]24	–	–	–	?
CCN1C[C@]2(C)CC[C@@H](O)[C@]34[C@@H]5CC6[C@@H](OC)C[C@@](O)([C@H]5[C@@H]6O)[C@@H](C[C@@H]23)[C@H]14	–	–	–	–
O=C(NCc1ccc2c(c1)OCO2)c1cccc2c1C(=O)N(C1CCCCC1)C2	2.5µM[single pt active]	–	–	–
Nc1nc(-c2ccco2)nc(N2CCCCC2)n1	–	–	–	–
CCOC(=O)C(C)Sc1nnc(Cc2cc(=O)[nH]c(=O)[nH]2)n1-c1cccc(OC)c1 (configuration not stated)	4µM[single pt active]	–	–	–
Cc1ccc(Cn2c(SCC(=O)Nc3cc(C)on3)nc3ccccc3c2=O)cc1	13µM[single pt active]	–	–	–
C[C@@H]1C(=O)O[C@@H]2C[C@@]34[C@H]5C[C@@H](C(C)(C)C)[C@@]36[C@@H](OC(=O)[C@@H]6O)O[C@]4(C(=O)O5)[C@@]12O	–	–	–	?
CC(C)[C@@]1(NC(=O)[C@@H]2C[C@H]3c4cccc5[nH]cc(c45)C[C@@H]3N(C)C2)O[C@@]2(O)[C@H]3CCCN3C(=O)[C@@H](Cc3ccccc3)N2C1=O	–	–	–	?
C=C1Cn2c(nnc2-c2ccc(Cl)cc2)S1	4µM[single pt active]	–	–	–
O=C(NCc1ccc2c(c1)OCO2)C1CCC(CNc2c(N3CCCCC3)c(=O)c2=O)CC1 (configuration not stated)	4µM[single pt active]	–	–	?
COC(=O)CN1C(=O)COc2ccc(Cl)cc21	3.98µM[single pt active]	–	–	–
Cc1ccc(-c2csc(NC(=O)c3ccno3)n2)cc1	7.9µM	–	–	–
O=C(CN(C1CC1)S(=O)(=O)c1ccc(S(=O)(=O)NC2CCCCC2)cc1)Nc1ccccc1	–	–	–	10µM
CCn1cc(C(=O)O)c(=O)c2cc(S(=O)(=O)N(C)C)ccc21	–	–	–	–
CCOC(=O)N1CCN(c2c(-c3ccc(C)c(C)c3)c(=O)c2=O)CC1	–	–	–	–
COc1cccc(-c2nc(NCc3cccnc3)c3ccccc3n2)c1	?	12.6µM	–	–
CCn1c(SCC#N)nc2c(c1=O)C1(CCCC1)Cc1ccccc1-2	–	–	–	10µM
CC(C)Cc1cc(C(=O)NCCN2CCOCC2)no1	4µM[single pt active]	–	–	–
Nc1nc(N2CCCCC2)nc2ccccc12	–	–	–	20µM
NC(N)=NCCN=C(N)N	–[5.75 µM]	–[5.75 µM]	–	?
CC1CCN(S(=O)(=O)N2CCC(C(=O)N3CCC(N(C)CC4CCCO4)CC3)CC2)CC1 (configuration not stated)	4µM[single pt active]	–	–	–
O=C(CSc1nnc2scc(-c3ccccc3)n12)NCc1ccc2c(c1)OCO2	–	–	–	–
SMILES	AmpC inh no det	AmpC inh det	SmPrx2 inh	LT uptake inh
COc1cc2cc(c1Cl)N(C)C(=O)C[C@H](OC(=O)C(C)C)[C@]1(C)O[C@@H]1[C@@H](C)[C@H]1C[C@](O)(NC(=O)O1)[C@@H](OC)/C=C\C=C(\C)C2	–[5.75 µM]	–[5.75 µM]	–	?
CC(C)OCCCNC(=O)Cn1ncc2c(=O)oc3ccccc3c21	–	–	–	–
COc1ccc(CCNc2nc(N3CCCCC3)nc(N3CCCCC3)n2)cc1OC	–	–	–	6.3µM
COc1ccc(CN2C(=O)c3ccccc3C2C(=O)NCc2cccnc2)c(OC)c1 (configuration not stated)	–	–	–	–
Cc1cc(NC(=O)C2CCCN(S(=O)(=O)c3c(C)noc3C)C2)n[nH]1 (configuration not stated)	4µM[single pt active]	–	–	?
C[C@@H]1O[C@@H](O[C@H]2C[C@@H](O)[C@]3(CO)[C@@H]4[C@@H](O)C[C@]5(C)[C@H]([C@@H]6COC(=O)C6)CC[C@@]5(O)[C@H]4CC[C@@]3(O)C2)[C@H](O)[C@H](O)[C@@H]1O	–	–	–	?
CCCNC(=O)c1noc2c1CCc1ccccc1-2	3.2µM[single pt active]	–	–	–
Cc1noc(C)c1S(=O)(=O)N1CCCC(C(=O)N2CCN(C3CCCCC3)CC2)C1 (configuration not stated)	4µM[single pt active]	–	–	–
O=C(NCCc1ccccc1)c1noc2c1CCc1ccccc1-2	–	–	–	–
COCCNC(=O)CN1C(=O)COc2ccc(Cl)cc21	–	–	–	–
CCCCCCCCCCCCCCC/C=C\[C@H](O)[C@@H](NC(=O)CCCCCCCCCCCCC)OC (tested in a mixture with another compound)	–	–	–	–
CC(C)(C)c1ccccc1OCC(=O)Nc1ncn[nH]1	–	–	–	?
CC(=O)c1ccc(OCC(O)CN2CCN(CCO)CC2)cc1 (configuration not stated)	4µM[single pt active]	–	–	–
Cc1ccc(C2=C(Cl)C(=O)C(c3ccc(C)cc3)=C(Cl)C2=O)cc1	–[5.75 µM]	–[5.75 µM]	·	–[8 µM]
O=c1[nH]cnc2scc(-c3cccs3)c12	–	–	–	·
COc1cccc(Cn2nnc(C(=O)NCc3ccc(F)cc3)c2N)c1	4µM[single pt active]	–	–	–
COc1ccc(-c2noc(-c3cc(Cl)ccc3Cl)n2)cc1OC	–	–	–	–
Cn1cccc1C(=O)Nc1nc(-c2ccccn2)cs1	–	–	–	–
CCOC(=O)N1CCN(S(=O)(=O)c2ccc(C)c(C)c2C)CC1	–	–	–	–
CCOC(=O)C1=C(C)N=c2s/c(=C\c3cccn3C)c(=O)n2C1c1cccc(OC)c1OC (configuration not stated)	–	–	·	?
Cc1ccc(NC(=O)C2CCCN2S(=O)(=O)c2ccc3c(c2)CCC(=O)N3)cc1Cl (configuration not stated)	3.98µM[single pt active]	–	–	–
Cc1ccc(-n2nc(-c3ccc(N)cc3)cc2N)cc1	3.2µM[single pt active]	–	–	?
C[C@H]1[C@H](NC(=O)/C(=N/OC(C)(C)C(=O)O)c2csc(N)n2)C(=O)N1S(=O)(=O)O (stereo in doubt)	0.00079µM	0.002µM	–	–[3.58 µM]
COC(=O)c1cc(-c2ccc(Br)cc2)on1	4µM[single pt active]	–	–	–
Cc1cc(C(=O)CSc2nc3ccccc3[nH]2)c(C)n1C	–	–	–	–
SMILES	AmpC inh no det	AmpC inh det	SmPrx2 inh	LT uptake inh
Oc1ccc(Cl)cc1-c1cc(-c2ccccc2)n[nH]1	3.98µM[single pt active]	–	–	?
Cc1ccccc1C1CC(c2ccc(F)cc2)Nc2nc(N)nn21 (configuration not stated)	4µM[single pt active]	–	–	?
c1cncc(CNc2cc(-c3ccc4c(c3)OCO4)ncn2)c1	–	–	–	–
COc1ccc2c(c1)CCc1c(C(=O)NCCc3ccc(OC)c(OC)c3)noc1-2	–	–	?	–
c1nc[nH]n1	–	–	·	·
O=C(O)C[C@@H]1CCCc2ccccc2[C@H]1O	–	–	–	–
CC(=O)[O-].CC(=O)[O-].CC(=O)[O-].[Cr+3]	–	–	·	–
O=C(Cn1ncc2c(=O)oc3ccccc3c21)NCC1CCCO1 (configuration not stated)	4µM[single pt active]	–	–	–
C[C@@H]1Cc2cc3c(cc2C(c2ccc(N)cc2)=NN1)OCO3	–	–	–	?
